# In PubChem BioAssay (EPA / NIEHS):
# “And” between values parts separate entries of the source, which are not always exact repeats. Identical values can stand only once. The source holds several records for some structures; these can differ, active in one and inactive in another. The source made the active and inactive calls. The calls were made as follows: active = hit-call score of the fitted dose curve at least 0.9, where 1 is the maximum; inactive = score below 0.9.
# Read-out: Matrix Metallopeptidase 1 (MMP1), MMP1 (gene 4312)
# Experiment: BSK_BE3C_MMP1: BioMAP Diversity Plus: BE3C Assay for Matrix Metallopeptidase 1 (MMP1) Biomarker Activity (AID 2283024)
# Details: primary human bronchial epithelial cells; actives raise or lower the signal
# How it was run: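 Human bronchial epithelial cells (BE3C system) exposed to compound for 24 h; MMP1 then quantified by ELISA. Activity was fitted in both directions relative to DMSO.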
SMILES,AC50,outcome
O=P(O)(O)CCC(F)(F)C(F)(F)C(F)(F)C(F)(F)C(F)(F)C(F)(F)C(F)(F)C(F)(F)F,11.5 µM (active),inactive
CCC(C)c1ccccc1O (stereo unspecified),,inactive
O=C(O)C(F)(F)OC(F)(F)C(F)(F)OC(F)(F)C(F)(F)OC(F)(F)C(F)(F)C(F)(F)C(F)(F)F,5.81 µM (active) and 5.41 µM (active),
CCCCCCCCCCCCCCC,,inactive
O=C1NS(=O)(=O)c2ccccc21,,inactive
C[C@]12CC[C@@H]3c4ccc(O)cc4CC[C@H]3[C@@H]1C[C@@H](O)[C@@H]2O,,inactive
CCOC(=O)CN[C@@H](C(=O)N1CC[C@H]1C(=O)NCc1ccc(/C(N)=N/O)cc1)C1CCCCC1,,inactive
CCCCC(CC)C(=O)OCCOCCOCCOCCOC(=O)C(CC)CCCC (stereo unspecified),,inactive
Clc1ccc(Nc2nnc(Cc3ccncc3)c3ccccc23)cc1,,inactive
Cc1cccc2c1ccc1ccccc12,,inactive
CC(C)(C)c1ccc(O)c(O)c1,,inactive
O=P(O)(O)CCC(F)(F)C(F)(F)C(F)(F)C(F)(F)C(F)(F)C(F)(F)F,40 µM (active),inactive
O=S(=O)(O)C(F)(F)C(F)(F)C(F)(F)C(F)(F)C(F)(F)C(F)(F)C(F)(F)C(F)(F)C(F)(F)C(F)(F)F,3.54 µM (active),inactive
O=C(NO)c1ccccc1,,inactive
CC[N+](CC)(CC)Cc1ccccc1,,inactive
O=C(c1ccccc1)c1ccccc1,,inactive
OCC(F)(F)C(F)(F)C(F)(F)C(F)(F)C(F)(F)C(F)(F)C(F)(F)C(F)(F)C(F)(F)C(F)(F)C(F)(F)F,,inactive
O=C1OC2(c3ccccc31)c1cc(I)c(O)c(I)c1Oc1c2cc(I)c(O)c1I,3.22 µM (active),

SMILES,AC50,outcome
Cc1[nH]nc2c1N=C(c1ccccc1Cl)c1cc([N+](=O)[O-])ccc1N2,,inactive
O=C(NCc1ncc(C(F)(F)F)cc1Cl)c1c(Cl)cccc1Cl,,inactive
N=C(N)c1ccc(OCCCCCOc2ccc(C(=N)N)cc2)cc1,,inactive
C=CC(C)(CCC=C(C)C)OC(C)=O (stereo unspecified),,inactive
CCCCCCCCCCCCCCCCCC[N+](C)(C)Cc1ccccc1,10 µM (active),
O=C(O)CCC(F)(F)C(F)(F)C(F)(F)C(F)(F)C(F)(F)C(F)(F)F,7.99 µM (active),inactive
Oc1ccc(Cc2ccccc2O)cc1,,inactive
CCCCC=O,,inactive
CN(CCO)S(=O)(=O)C(F)(F)C(F)(F)C(F)(F)C(F)(F)C(F)(F)C(F)(F)C(F)(F)C(F)(F)F,1.63 µM (active),inactive
COCN(COC)c1nc(N(COC)COC)nc(N(COC)COC)n1,,inactive
O=C1c2ccc(O)c(O)c2C(=O)c2c(O)ccc(O)c21,,inactive
OCCN1CN(CCO)CN(CCO)C1,,inactive
CCCCc1oc2ccccc2c1C(=O)c1cc(I)c(OCCN(CC)CC)c(I)c1,25 µM (active),
O=C(O)CCC(F)(F)C(F)(F)C(F)(F)C(F)(F)C(F)(F)F,,inactive
CN(Cc1cnc2nc(N)nc(N)c2n1)c1ccc(C(=O)N[C@@H](CCC(=O)O)C(=O)O)cc1,,inactive
O=C(CC(=O)C(F)(F)C(F)(F)C(F)(F)F)c1cccs1,43.6 µM (active) and 45.2 µM (active),
CS(=O)(=O)c1ccc([C@@H](CC2CCCC2)C(=O)Nc2cnccn2)cc1Cl,9.05 µM (active),
CC1=NN(c2ccccc2)C(=O)C1,,inactive
